According to PubChem BioAssay (NCATS):
“And” between values parts separate entries of the source, which are not always exact repeats. Equal values may be shown once. Records with an inconclusive call do not appear. The source made the active and inactive calls. The call rests on the fitted dose curve; in most records, active means well fitted inhibition curve with a large enough effect; inconclusive means small, poorly fitted or top-dose-only effect; inactive means flat fitted curve, though single readings scatter.

Assay: Drug repurposing screens with cells derived from glioblastoma tumor samples (AID 1345199); further: nearly all actives have a fitted effect of over 40% in size
Conditions: GBM patient neurospheres viability, ATP luminescence, 48 h; at 46.1 µM (top of the series); tumour line C
In short: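 Four patient lines of CD133+ GBM neurospheres were screened at several concentrations; hits were retested in those lines plus three slower-growing GBM lines, using 48-hour treatment and ATP-based viability.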
On the % scale 0 is the no-effect control and ±100 the full control effect.

Question: With `C[C@H]1[C@H]2CC[C@H]3[C@@H]4CC=C5C[C@@H](N(C)C)CC[C@]5(C)[C@H]4CC[C@]23CN1C` as the compound, how does the activity, negative = cell killing read?
Answer: -23.5% (inactive)

Question: With `CCOC(=O)[C@H](CCc1ccccc1)N[C@@H](C)C(=O)N1[C@H](C(=O)O)C[C@H]2CCCC[C@@H]21` as the compound, how does the activity, negative = cell killing read?
Answer: 1.22% (inactive) and -4.13% (inactive)

Question: For `O=C(Nc1cccc(C2=NCCN2)c1)Nc1cccc(C2=NCCN2)c1`, which activity, negative = cell killing is on record?
Answer: -6.35% (inactive)

Question: For `CC(C)NCC(O)c1ccc2ccccc2c1` (stereo not given), which activity, negative = cell killing is on record?
Answer: -5.59% (inactive)

Question: With `COc1ccc(C(Cl)=C(c2ccc(OC)cc2)c2ccc(OC)cc2)cc1` as the compound, how does the activity, negative = cell killing read?
Answer: 2.89% (inactive)

Question: For `CCc1oc2ccccc2c1C(=O)c1cc(Br)c(O)c(Br)c1`, which activity, negative = cell killing is on record?
Answer: -6.19% (inactive)

Question: With `CCCCN=C(N)N=C(N)N` as the compound, how does the activity, negative = cell killing read?
Answer: -8.24% (inactive)

Question: Which activity, negative = cell killing does the source give for `Nc1ccc(S(=O)(=O)NCc2ccccc2)cc1` here?
Answer: -10.5% (inactive)

Question: With `CC[N+](C)(CC)CCOC(=O)C(O)(c1ccccc1)C1CCCCC1` (stereo not given) as the compound, how does the activity, negative = cell killing read?
Answer: -9.68% (inactive)

Question: For `CC(C)(C)NC[C@H](O)COc1nsnc1N1CCOCC1`, which activity, negative = cell killing is on record?
Answer: -12.6% (inactive)

Question: For `CC(=O)NC(=O)c1ccccc1O`, which activity, negative = cell killing is on record?
Answer: -17.7% (inactive)

Question: With `O=[N+]([O-])c1cccc(S(=O)(=O)NCCNS(=O)(=O)c2cccc([N+](=O)[O-])c2)c1` as the compound, how does the activity, negative = cell killing read?
Answer: -36.6% (inactive)

Question: With `CN(C)CCOC(c1ccc(Cl)cc1)c1ccccn1` (stereo not given) as the compound, how does the activity, negative = cell killing read?
Answer: 3.84% (inactive)

Question: For `CCCCCN=C(N)N/N=C/c1c[nH]c2ccc(OC)cc12`, which activity, negative = cell killing is on record?
Answer: 9.98% (inactive)

Question: For `CN=C(N)NCCC[C@H](N)C(=O)O`, which activity, negative = cell killing is on record?
Answer: 8.15% (inactive) and -7.9% (inactive) and -1.89% (inactive)
